HepG2 tox: kills HepG2 cells in TGF-b inhibitor counter-screen; HepG2 CAGA-GFP viability, ATP luminescence, 18 h; Potency, µM (series often up to 46.1 µM), without a hit: at the highest dose activity change, negative = cytotoxicity, usual class: cytotoxic; actives 0.76% (n = 410,000); further: potency means the concentration at half of the fitted maximal effect
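CellTiter-Glo luminescence gave cytotoxicity after 18 hours at 37 degrees C. The cells were HepG2 CAGA-GFP in 1% FBS DMEM, stimulated with 500 pg/mL TGF-beta after compound addition. %Activity was normalised to no-cell wells (complete cell-killing) and DMSO (no toxicity), and curves were fitted and classified.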
DT40 TDP1 CPT: growth inhibition of DT40 Tdp1-/-;hTDP1 cells with camptothecin (screen for TDP1 inhibitors); chicken DT40 Tdp1-/-;hTDP1 cells + 20 nM CPT, ATP luminescence, 48 h; Potency, µM (titrated, usually from 46.2 µM), inactives show top-dose activity change, negative = growth inhibition, most hits filed as inhibitors; actives 12% (n = 420,000); AID 686979; further: potency means the concentration at half of the fitted maximal effect; on the % scale 0 is the no-effect control and ±100 the full control effect; nearly all actives have a fitted effect of over 55% in size
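Chicken DT40 Tdp1-/- cells complemented with human TDP1, 400 cells/well, exposed to compounds plus 20 nM camptothecin for at least 48 h at 37 C; viability read as ATP content by CellTiter-Glo luminescence.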
IL-1B inflam inh: blocks inflammasome-driven IL-1 beta release. THP-1 LPS/ATP IL-1B secretion, AlphaLISA, 16 h; stronger effect = lower value. activity change, % at 57.5 µM. actives 4.7% (n = 360,000); in the data active means activity change below about -50%; inconclusive means mostly about -30% to -49%; further: on the % scale 0 is the no-effect control and ±100 the full control effect
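Secreted IL-1B measured by AlphaLISA bead assay after 16 h compound exposure of THP-1 cells; compounds (final up to 57.5 uM) added 1 h before LPS (250 ng/mL) and ATP (1.25 mM) stimulation; lower signal means less secretion.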
TGFb inhibitor: inhibitors of TGF-b signaling; Potency, µM (titrated, usually from 46.1 µM), without a hit: at the highest dose activity, negative = inhibition, most hits filed as inhibitors; actives 1.2% (n = 410,000); AID 588855; HepG2 CAGA-GFP TGF-b/SMAD3 reporter, GFP fluorescence, 18 h; TGF-beta stimulated, 500 pg/mL final; further: potency means the concentration at half of the fitted maximal effect; on the % scale 0 is the no-effect control and ±100 the full control effect; nearly all actives have a fitted effect of over 65% in size
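Inhibition of TGF-beta-driven CAGA-GFP reporter expression in HEPG2 cells is measured by cellular GFP fluorescence after 18 h stimulation with 500 pg/mL recombinant TGF-beta in 1% FBS medium at 37 degrees C.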
TDP1 cell noCPT: qHTS for Inhibitors of human tyrosyl-DNA phosphodiesterase 1 (TDP1): qHTS in cells in absence of CPT; DT40 Tdp1-/- hTDP1 cells, no CPT, ATP luminescence, 48 h; Potency, µM (titrated, usually from 46.2 µM), without a hit: at the top dose activity change, negative = growth inhibition, actives largely listed as inhibitors; actives 15% (n = 420,000); AID 686978, 2013; further: potency means the concentration at half of the fitted maximal effect; on the % scale 0 is the no-effect control and ±100 the full control effect; nearly all actives have a fitted effect of over 55% in size
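Growth of hTDP1-complemented DT40 Tdp1-knockout cells is measured by ATP luminescence after at least 48 hr compound exposure at 37 °C, with DMSO substituting for the 20 nM CPT used in the parallel screen.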
TDP1 block: blocks human tyrosyl-DNA phosphodiesterase 1; Q9NUW8; recombinant TDP1, AlphaScreen DNA substrate cleavage; Potency, µM (titrated, usually from 130 µM), for the others: top-dose activity change, negative = inhibition, most hits filed as inhibitors; actives 0.28% (n = 350,000); further: potency means the concentration at half of the fitted maximal effect; on the % scale 0 is the no-effect control and ±100 the full control effect; nearly all actives have a fitted effect of over 40% in size
Target sequence (Q9NUW8 whole entry, looked up): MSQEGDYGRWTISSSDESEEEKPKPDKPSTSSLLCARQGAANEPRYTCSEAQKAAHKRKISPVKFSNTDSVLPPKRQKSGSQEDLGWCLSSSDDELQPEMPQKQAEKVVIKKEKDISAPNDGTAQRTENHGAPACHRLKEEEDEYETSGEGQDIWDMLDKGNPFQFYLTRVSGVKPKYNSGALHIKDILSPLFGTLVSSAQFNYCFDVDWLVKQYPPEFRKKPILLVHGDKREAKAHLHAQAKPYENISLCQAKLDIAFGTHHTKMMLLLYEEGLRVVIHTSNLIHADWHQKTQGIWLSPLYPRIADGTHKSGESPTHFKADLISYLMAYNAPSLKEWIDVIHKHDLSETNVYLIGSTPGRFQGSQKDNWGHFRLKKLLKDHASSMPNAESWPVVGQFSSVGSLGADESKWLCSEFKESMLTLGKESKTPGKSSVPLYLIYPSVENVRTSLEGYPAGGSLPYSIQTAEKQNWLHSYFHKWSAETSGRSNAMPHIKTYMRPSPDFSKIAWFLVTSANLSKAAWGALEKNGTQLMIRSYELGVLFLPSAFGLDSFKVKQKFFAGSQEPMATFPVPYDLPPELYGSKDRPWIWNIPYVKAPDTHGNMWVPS
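Compounds were preincubated with Tdp1 (1 nM final) for 15 min at room temperature before substrate (15 nM final) started a 5 min reaction; beads (10 ug/ml final) were then added for 10 min before AlphaScreen detection.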
* = called active by the depositor; ? = inconclusive; . = no result shown; ! = repeats disagree; [ ] = remark or other dose. An excerpt weighted towards active compounds, which were near 18% of everything screened. Unless noted, the call rests on the fitted dose curve; in most records, active means well fitted curve in the direction sought with a large enough effect; inconclusive means small, poorly fitted or top-dose-only effect, or another doubt; inactive means no such curve, though single readings can be large; an effect the other way counts as inactive or inconclusive.

SMILES	HepG2 tox	DT40 TDP1 CPT	IL-1B inflam inh	TGFb inhibitor	TDP1 cell noCPT	TDP1 block
COc1cc2c(cc1OC)C(COc1ccc(C(C)C)cc1)NCC2 (stereo not given)	-59.9%	?	-20.4	?	16.4µM*	3.3%
C[n+]1c2n(c3ccccc31)N=C(c1cc(C(C)(C)C)c(O)c(C(C)(C)C)c1)CS2	-160.0%	4.11µM*	-100.3*	6.31µM*	2.59µM*	5.1%
Cc1cc(C(=O)CSc2nnc(-c3cccs3)o2)c(C)n1-c1ccccc1	1.3%	?	23.5	?	?	6.3%
O=C(Nc1nnc(Cc2ccccc2)s1)C1CCN(C(=O)c2ccco2)CC1	-0.7%	11.1%	25.9	-10.6%	-17.1%	-2.6%
CC(C)(C)CC(C)(C)NCC(O)COc1ccc2c(c1)CCC2 (stereo not given)	-96.0%	?	-75.1*	?	23.1µM*	.
C=C1CCC[C@]2(C)C[C@H]3OC(=O)C(CNC(CC)CO)[C@H]3CC12 (stereo not given in full)	-34.3%	?	-97.7*	?	18.4µM*	.
CCCc1nc2c(C)cc(Br)cn2c1Cc1cccc(F)c1	-32.4%	?	0.8	-21.9%	?	.
CC(=O)c1ccc(S(=O)(=O)NCCC(=O)NC2CCN(Cc3ccccc3)CC2)cc1	-5.7%	-13.3%	-87.1*	0.1%	?	2.0%
COC(=O)c1sc(C(=O)OC)c(C(=O)OC)c1C(=O)OC	-0.9%	-18.4%	20.7	5.0%	-1.4%	3.8%
COC(=O)c1ccc2nc(C3CCCCC3)c(Cc3ccccc3)n2c1	-48.7%	16.4µM*	20.3	?	9.2µM*	.
O=C(NCc1nc2ccccc2[nH]1)C1CCCCC1	11.6%	5.8%	0.7	8.9%	-22.4%	3.5%
CC1(C(=O)O)CCN1C(=O)c1cccc(OC(F)(F)F)c1 (stereo not given)	-2.1%	4.1%	13.1	11.0%	-0.6%	.
COc1cc(CC(=O)Nc2cccc(SC)c2)cc(OC)c1OC	-7.8%	?	6.9	0.1%	10.3µM*	1.2%
COc1c(O)c(O)c2oc(-c3ccccc3)cc(=O)c2c1OC	57.0%	?	-8.8	42.8%	?	2.6%
Cc1ccc(-n2c(SCc3nc(-c4ccc(Cl)cc4)no3)nnc2-c2ccncc2)cc1	-54.4%	14.6µM*	.	?	16.4µM*	4.9%
Cc1nc2ccccc2nc1OCC(=O)NCc1ccc2c(c1)OCO2	-64.8%	14.6µM*	2.7	0.0%	7.31µM*	3.2%
CCOc1ccc(CNC(=O)Cn2nc(C)c3nn(-c4ccc(Cl)cc4)c(C)c3c2=O)cc1	8.6%	-7.6%	.	18.9%	-0.7%	5.4%
CCOC(=O)c1cc(C)sc1NC(=O)CN1CCN(C(=O)c2ccco2)CC1	-30.3%	23.1µM*	0.0	-17.6%	?	4.2%
COc1ccc(Nc2nnc(SCC(=O)N(CC(C)C)C3CCS(=O)(=O)C3)s2)cc1 (stereo not given)	-28.8%	?	-19.7	-3.3%	18.4µM*	.
COc1ccccc1OCC(=O)NCCC1=CCCCC1	-5.4%	?	17.8	-5.0%	?	-5.3%
CCN(CC)C(=O)c1ccc2sc([C@@H]3O[C@H](CO)[C@H](O)[C@H](O)[C@H]3O)nc2c1	5.0%	-3.1%	-0.9	32.8%	0.9%	.
Cc1ccc(Cc2c(-c3ccco3)nc3ccc(Br)cn23)cc1	-59.7%	?	-15.8	?	?	.
Cc1ccccc1Nc1c(-c2ccc(Cl)s2)nc2ccccn12	.	-5.5%	.	.	?	0.9%
CCS(=O)(=O)N1CCC(C(=O)NCCC(C)C)CC1	-14.3%	-1.2%	.	-6.7%	-0.5%	7.8%
N#Cc1ccc(CN(c2ccncc2)S(=O)(=O)c2ccccc2)cc1	8.3%	2.6%	-1.5	-25.2%	-11.7%	11.9%
SMILES	HepG2 tox	DT40 TDP1 CPT	IL-1B inflam inh	TGFb inhibitor	TDP1 cell noCPT	TDP1 block
COc1ccc2cc3cc(C(=O)N4CCN(c5ccccn5)CC4)oc3nc2c1	-28.9%	?	6.2	-6.7%	18.4µM*	4.6%
COc1ccc2[nH]cc(CCNC(=O)c3ccc4ccccc4n3)c2c1	-12.7%	?	-3.2	1.0%	?	10.2%
c1ccc(Sc2ccncc2)cc1	4.4%	0.7%	-25.1	-4.6%	3.3%	.
NC(=S)N/N=C/c1ccc(C23CC4CC(CC(C4)C2)C3)cc1	-10.5%	9.2µM*	16.2	-14.3%	3.66µM*	.
CCCc1ccc(OC(C)c2nc(-c3ccc(-n4cccc4)cc3)no2)cc1 (stereo not given)	-40.5%	-24.4%	.	?	?	5.8%
CC(NC(=O)c1cc(F)c(F)c(F)c1F)c1ccc(-n2ccnc2)cc1 (stereo not given)	1.2%	23.1µM*	?	2.9%	?	4.2%
COc1cccc(C(=O)c2c[nH]c(C(=O)NCc3cccs3)c2)c1	-4.7%	-1.6%	-62.1*	-12.2%	-22.1%	4.2%
CCc1cc(/C(Cc2ccc3ccccc3n2)=N\O)c(O)cc1O	-25.3%	?	-101.3*	?	?	7.9%
CCCCCCCCNc1ncnc2ccccc12	-25.5%	0.291µM*	-60.6*	?	0.259µM*	1.1%
CCN1/C(=C\C=C2\C(=O)N(c3ccccc3)C(=S)N2C)Sc2ccccc21	-16.3%	?	-2.5	-4.9%	10.3µM*	4.6%
COc1cccc(CNC(=O)CCS(=O)(=O)c2cc3c(cc2C)NC(=O)CO3)c1	-2.8%	5.6%	-2.8	11.9%	-11.0%	-1.3%
Cc1ccc(C(=O)CC2(O)C(=O)N(Cc3ccccc3F)c3ccccc32)cc1 (stereo not given)	-8.9%	?	.	-27.3%	?	4.5%
C[C@@H]1CN([C@H](C)CO)C(=O)c2cc(NC(=O)Nc3ccc(F)cc3)ccc2O[C@@H](C)CCCCO[C@H]1CN(C)Cc1ccc(C(=O)O)cc1	-0.4%	-0.3%	22.2	-1.2%	-33.8%	.
CN(C)c1ccc(C(=S)Nc2ccccc2)cc1	10.2%	?	-2.7	-1.4%	16.4µM*	5.6%
Cc1nn(-c2nc3ccccc3[nH]2)c(N)c1-c1ccc(Cl)cc1	-40.4%	?	-27.4	?	16.4µM*	9.5%
